This passage reports growth results from PubChem BioAssay (NCI).

The panel holds about 83,000 compounds, 20% with a hit somewhere; the sample as a whole holds those more often.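 Plates (96-well) were seeded with cells, treated with compound at one concentration, and incubated for 48 hours before percent growth was determined.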 A number with no mark means an inactive call. Active and inactive are the calls of the source. How the source made its calls: active means growth percent below 10; inactive means the rest.

What all share (assay): NCI-60 one-dose screen, 48 h (100 = growth as untreated, 0 = no growth, -100 = all killed)
What all share (conditions): 10 µM unless noted

Experiment [1] relates to SK-MEL-2 melanoma.
The subject of experiment [2] is EKVX NSCLC.
Experiment [3] deals with SN12C renal.
Experiment [4] has as its system UO-31 renal.
Experiment [5] relates to TK-10 renal.
The test system of experiment [6] is ACHN renal.
The subject of experiment [7] is CAKI-1 renal.
For experiment [8], the system named is A498 renal.
The test system of experiment [9] is CCRF-CEM leukemia.
The test system of experiment [10] is MOLT-4 leukemia.

With `O=C(NCc1cccc(CNC(=O)Nc2nc3ccccc3[nH]2)c1)Nc1nc2ccccc2[nH]1`, the growth is -11.8% (active) in experiment [1]; 11% in experiment [2]; -52.2% (active) in [3]; 62.6% in experiment [4]; -32.7% (active) in [5]; 70.2% in experiment [6]. For the same compound, the growth in experiment [7] was 31.6%; in experiment [8], -31% (active); in experiment [9], 30.3%; in experiment [10] it was -16.1% (active).
As for `CCN1C2CCC1/C(=C\c1ccc(F)cc1)C(=O)/C2=C/c1ccc(F)cc1`, the growth in experiment [1] is 58.9%; in experiment [2], 57.2%; in experiment [3], 44.5%; in [4], 53.6%; in experiment [5] it was 74.2%; in [6] it was 48.6%. In addition, the growth in experiment [7] is 66.4%; in [8] it was 58.7%; in experiment [9], 18.2%; in experiment [10] it was 13.9%.
`N#CC1=C(N)Oc2ccc3ccccc3c2C1c1ccc([N+](=O)[O-])cc1` (stereo not given): the growth in experiment [1] was 93.9%; in experiment [2], 65.8%; in experiment [3] it was 90.4%; in experiment [4], 51.1%; in [5], 156%; in experiment [6] it was 76.8%. The growth was 52.8% in experiment [7], 84.8% in experiment [8], 63.7% in experiment [9] and 68.6% in experiment [10].
Turning to `O=P(O)(O)OCC1OC(n2cnc3c(NCc4ccco4)ncnc32)C(O)C1O` (stereo not given), the growth is 89.2% in [1]; 48.6% in experiment [2]; 12.1% in [3]; -6.51% (active) in experiment [4]; 60.9% in experiment [5]; 4.1% (active) in [6]. The growth is -42.3% (active) in [7], 7.68% (active) in experiment [8], -31.5% (active) in [9] and 16% in [10].
`O=C(Nc1ncc(Cc2cc(C(F)(F)F)ccc2Cl)s1)c1cccs1`: the growth in [1] was 45%; in experiment [2] it was 57.3%; in experiment [3], 70.9%; in [4], 58.9%; in experiment [5] it was 71.7%; in experiment [6], 67.2%. Besides, the growth in experiment [7] is 41.7%; in [8] it was 62.2%; in [9], 45.4%; in [10] it was 29.4%.
In the case of `COc1ccc(-c2nc(/C=C3\C(=O)N(C)c4ccccc43)c3ccccn23)cc1`, the growth in experiment [1] was 83.7%; in [2], 113%; in [3], 82.3%; in experiment [4] it was 69.3%; in experiment [5], 60.1%; in experiment [6], 64.5%. The growth was 94.1% in experiment [7], 103% in experiment [8], 71.7% in [9] and 95.7% in [10].
As for `COc1ccc(C[n+]2c3ccccc3n3c4ccc(N)cc4ccc32)c(OC)c1OC`, the growth in [1] is 44%; in [2], 49.3%; in [3], 6.42% (active); in experiment [4], 88.7%; in [5], 78.2%; in [6], 101%. The growth in experiment [7] was 96.6%; in [8] it was 81.3%; in experiment [9] it was 40.4%; in experiment [10], 67.9%.
For `Cc1ccc(C)c(/C=C2\CN(C(=O)OC(C)(C)C)C/C(=C\c3cc(C)ccc3C)C2=O)c1`, the growth is 82% in [1]; 82.8% in [2]; 31.4% in experiment [3]; 61.1% in [4]; 89.1% in experiment [5]; 15.5% in [6]. The growth is 45.2% in [7], 73% in experiment [8], 4.98% (active) in experiment [9] and 7.4% (active) in [10].
In the case of `N#CSc1c[nH]c2cccc(/C=C/C(=O)/C=C(O)/C=C/c3cccc4[nH]cc(SC#N)c34)c12`, the growth was -58.8% (active) in experiment [1]; -23.9% (active) in experiment [2]; -71.2% (active) in experiment [3]; -87.3% (active) in experiment [4]; -44.8% (active) in [5]; -85.6% (active) in experiment [6]. Moreover, the growth is -70% (active) in experiment [7], -12.7% (active) in experiment [8], -22.1% (active) in [9] and -39% (active) in experiment [10].
For the compound `CCCCCN(CCCCC)CC(O)c1cc(C)c2ccc3cc(C(C)C)ccc3c2c1` (stereo not given), the growth in experiment [1] is 82.6%; in experiment [2] it was 63.2%; in [3], -52.9% (active); in [4], 51.8%; in experiment [5], 75.5%; in experiment [6], -77.8% (active). Also, the growth in experiment [7] is 57.7%; in experiment [8], 19.5%; in experiment [9] it was -7.34% (active); in [10], -21.5% (active).
With `CCOC(=O)C1=C(C)/C(=C\c2[nH]c(C)c(C(=O)OCC)c2C)N=C1C`, the growth in [1] was 85.6%; in [2] it was 94.2%; in experiment [3], 79.1%; in experiment [4], 73.7%; in experiment [5] it was 108%; in experiment [6] it was 96.5%. Also, the growth in experiment [7] was 85%; in [8], 103%; in experiment [9], 4.69% (active); in experiment [10], 9.99% (active).
Consider `Cn1cc(-c2nn3cc(-c4cccs4)nc3s2)c2cc(F)ccc21`, for which the growth in experiment [1] was 35%; in experiment [2], 47.7%; in experiment [3] it was 36%; in experiment [4] it was 35.8%; in [5], 53.7%; in experiment [6], 43.5%. Besides, the growth was 27.8% in [7], 7.55% (active) in [8], 21.9% in experiment [9] and 22.3% in experiment [10].
On to `NS(=O)(=O)c1ccc(NC(=O)/C(=C\c2ccc(Cl)cc2Cl)NC(=O)c2ccccc2)cc1`, for which the growth in experiment [1] was 95.3%; in [2] it was 99.6%; in experiment [3], 94.7%; in experiment [4], 75.8%; in experiment [5], 104%; in experiment [6], 98.2%. In addition, the growth is 88.6% in experiment [7], 95% in experiment [8], 105% in experiment [9] and 92.3% in experiment [10].
